PubChem BioAssay (NCATS)
Inconclusive results are not listed. The source made the active and inactive calls. Calls come from the whole dose curve; as a rule, active = well fitted cell-killing curve with a large enough effect; inconclusive = small, poorly fitted or top-dose-only effect; inactive = no such curve, though single readings can be large or run the other way.
Potency is the fitted concentration of half-maximal effect.

Assay: qHTS of pediatric cancer cell lines to identify multiple opportunities for drug repurposing: Primary screen for Rh41 cells (AID 1347108); note: nearly all actives have a fitted effect of over 70% in size
Conditions: Rh41 rhabdomyosarcoma viability, CellTiter-Glo luminescence, 48 h; series mostly up to 46 µM
Summary of the method: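 500-1,000 cells/well; 5 h pre-incubation 37 °C/5% CO2; compound pinned; 48 h; CellTiter-Glo, 15 min RT; luminescence. MIPE 11-pt from 0.78 nM, NPC 8-pt from 0.59 nM final. Bortezomib 2.3 µM final as positive control.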
In the case of `COc1cc2c(Nc3ccc(Cl)c(Cl)c3F)ncnc2cc1OCC1C[C@@H]2CN(C)C[C@H]2C1`, the Potency is reported as 9.35 µM (active).
In the case of `Oc1ccc([C@@H]2Oc3ccc(O)cc3[C@@H]3CCC[C@@H]32)cc1`, the Potency is reported as 18.7 µM (active).
With `FC(F)c1nc2ccccc2n1-c1nc(N2CCOCC2)nc(N2CCOCC2)n1` the Potency was 1.48 µM (active).
With `C=C1C(=CC=C2CCC[C@]3(C)[C@@H]([C@H](C)CCCC(C)(C)O)CC[C@@H]23)C[C@@H](O)C[C@@H]1O` the Potency was 5.9 µM (active).
With `NC(=O)c1ncn([C@@H]2O[C@H](CO)[C@@H](O)[C@@H]2O)c1O` the Potency was “inactive”.
For `COc1cccc2c1C(=O)c1c(O)c3c(c(O)c1C2=O)C[C@@](O)(C(C)=O)C[C@H]3O[C@H]1C[C@H](N)[C@H](O)[C@H](C)O1`, the Potency was 0.0469 µM (active).
With `O=C(Nc1cccc(Nc2ncc(Br)c(NCCc3cnc[nH]3)n2)c1)N1CCCC1` the Potency was 9.35 µM (active).
For `CC(C)OC(=O)[C@H](C)N[P@](=O)(OC[C@H]1O[C@@H](n2ccc(=O)[nH]c2=O)[C@](C)(F)[C@H]1O)Oc1ccccc1`, the Potency was “inactive”.
In the case of `CC(=O)NC(CS)C(=O)O` (stereo not given), the Potency is reported as “inactive”.
In the case of `O=C1NC(=O)C(=Cc2ccc3nccc(-c4ccncc4)c3c2)S1`, the Potency is reported as 0.59 µM (active).
